About 83,000 compounds went through this panel and 20% of them were active in at least one assay; those are over-represented in the sample as a whole.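 Values shown are percent growth following 48 h exposure of cells in 96-well plates to a single concentration of compound; below 10 was considered active.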 A number with no mark means an inactive call. Calls of active or inactive are those of the source.
Columns and labels:
Assay in all cases: NCI-60 one-dose screen, 48 h (100 = growth as untreated, 0 = no growth, -100 = all killed)
Conditions in all cases: 10 µM unless noted
SK-MEL-2 melanoma = tested on: SK-MEL-2 melanoma
EKVX NSCLC = tested on: EKVX NSCLC
SN12C renal = tested on: SN12C renal
UO-31 renal = tested on: UO-31 renal
TK-10 renal = tested on: TK-10 renal
ACHN renal = tested on: ACHN renal
CAKI-1 renal = tested on: CAKI-1 renal
A498 renal = tested on: A498 renal
CCRF-CEM leukemia = tested on: CCRF-CEM leukemia
MOLT-4 leukemia = tested on: MOLT-4 leukemia

Compound	growth (SK-MEL-2 melanoma)	growth (EKVX NSCLC)	growth (SN12C renal)	growth (UO-31 renal)	growth (TK-10 renal)	growth (ACHN renal)	growth (CAKI-1 renal)	growth (A498 renal)	growth (CCRF-CEM leukemia)	growth (MOLT-4 leukemia)
CCCCCCCCn1ccc2cc(NC(=O)CN3CCN(c4nc(C)cc(Cl)n4)CC3)ccc21	122%	93.6%	99.5%	58.9%	108%	98.1%	87.2%	109%	-34.6% (active)	4.97% (active)
CCNC(=O)c1[nH]cc(-c2ccccc2)c1-c1cc(OC)c2c(c1OC)OCO2	99.9%	96.9%	98.7%	76%	106%	99.1%	74.7%	77.1%	101%	98.9%
CS(=O)(=O)C1=CN(CCO)C(=O)N2CCCN=C12	111%	100%	99.7%	78%	109%	103%	98%	88%	114%	106%
O=C(/C=C/c1ccc(Cl)cc1)c1cccc(Nc2nc(Nc3ccccc3)nc(Nc3ccccc3)n2)c1	45.7%	106%	102%	61.8%	92.6%	92.9%	83.6%	95.2%	76.2%	61.7%
Cc1nc(-c2ccccc2)cc2c(O)c(C(=O)NN)[nH]c(=O)c12	93.3%	111%	90.9%	97.4%	161%	109%	114%	100%	95.1%	102%
CCOC(=O)Cn1c(O)c(N=Nc2ccc(S(N)(=O)=O)cc2)c2cc(Br)ccc21	88.8%	83.3%	88.2%	87.5%	86.4%	84.8%	86.4%	91.4%	53.4%	77%
COP(=O)(OC)C(C)(C)CC(=O)CC(C#N)(C#N)C(C#N)C#N	118%	99.4%	99.6%	85.1%	104%	100%	96.4%	121%	-30.3% (active)	104%
Cc1nn(-c2ccccc2)c(Oc2ccccn2)c1-c1nc2ccccc2s1	99.2%	90.4%	100%	88.2%	103%	98.3%	82.3%	106%	102%	-49.2% (active)
O=C1N[C@@H]2NC(=[N+]3CCOCC3)N[C@@H]2N1	118%	102%	97.8%	87.3%	103%	104%	91.5%	98.3%	108%	103%
Cc1oc(-c2ccc(Cl)cc2)nc1/C=C/C(=O)c1ccccc1	100%	95%	95.6%	83.9%	122%	101%	91.9%	101%	97%	92.3%
COC(=O)[C@]1(C)CCC[C@]2(C)[C@H]3C[C@H]4C(C(C)C)=C[C@]3(CC[C@H]21)[C@H]1[C@@H]4[C@@H](OCCC#N)CC[C@@H]1OCCC#N	28.8%	29.9%	2.29% (active)	32.6%	46.2%	39.2%	51.8%	66.8%	19.1%	4.3% (active)
O=C(O)/C(=C\c1ccc(Cl)cc1)c1ccc(Cl)cc1	90.3%	94.3%	90.4%	77.7%	106%	95.2%	70.8%	94.9%	96.5%	50%
COc1ccc(C(c2cc(OC)c(OC)c(OC)c2)N2CCN(c3ccccc3)CC2)cc1 (stereo not given)	69.3%	99.6%	101%	73.4%	106%	98%	86.4%	89.2%	82.6%	72.8%
C=CCn1cc(-c2nc3ccccc3s2)c2cc(-c3ccc4c5c(cccc35)C(=O)N(N)C4=O)ccc21	102%	82.1%	92.1%	61.3%	152%	92%	75.1%	106%	104%	96.5%
CC(=O)n1nc(C(=O)OC(C)C)c2cc(C)c(C)cc21	106%	99%	105%	94.4%	98.6%	101%	99.3%	104%	84.7%	84.8%
COc1ccc2c(c1)[n+]([O-])c(C(=O)/C=C/C=C(\Cl)c1cc(OC)c(OC)c(OC)c1)c(C)[n+]2[O-]	47.2%	85.6%	78.1%	107%	89.2%	44.7%	79.1%	96.6%	99.8%	96.1%
COc1ccc(OC)c(C(=O)/C=C/c2cc3c(c(OC)c2OC)OCO3)c1	83.6%	73%	74.7%	63.6%	122%	68%	52%	69.9%	40.1%	52.8%
Cc1c(-c2nc3ccc(F)cc3c(=O)[nH]2)c2ccccc2n1C	45.6%	57.5%	38.8%	53.7%	83.5%	36%	40.8%	-12.8% (active)	15.6%	23%
CCOC(=O)C(=Cc1cccc(Cl)c1)C(=O)OCC	25.3%	78.7%	33.3%	-56.2% (active)	3.56% (active)	-72.9% (active)	61.5%	112%	-1.23% (active)	13.4%
CCOC(=O)CNP(=O)(OC[C@@H](Cc1ccccc1)NC(=O)c1cc2ccccc2s1)Oc1ccccc1 (stereo not given in full)	75.9%	80.6%	84.9%	80.7%	109%	99.9%	70.6%	38.5%	86.5%	54.8%
COc1cc(-c2nc3cc(Cl)c(Cl)cc3[nH]2)ccc1OCC(=O)N=Nc1c(O)[nH]c2ccc([N+](=O)[O-])cc12	102%	96.2%	81.2%	91.1%	124%	104%	97.2%	109%	21.6%	74.2%
CCOC(=O)c1ccc2[nH]c(O)c(C(=Nc3ccc(N(C)C(=O)CN4CCN(C)CC4)cc3)c3ccccc3)c2c1	-59.2% (active)	-3.53% (active)	11.4%	-41.6% (active)	-70% (active)	2.92% (active)	-0.635% (active)	-59.9% (active)	4.58% (active)	-14% (active)
O=[N+]([O-])c1ccc(N/N=C(/C(=N/Nc2ccc([N+](=O)[O-])cc2)c2ccccc2)c2ccccc2)cc1	11.2%	94.1%	81.4%	51.8%	94.4%	-1.56% (active)	53.7%	101%	90.9%	73.9%
CCN(C(=O)N1CCN(c2cc3c(cc2F)c(=O)c(C(=O)O)cn3C2CC2)CC1)c1nc(-c2ccc(Cl)cc2)cs1	9.44% (active)	16.9%	3.28% (active)	5.03% (active)	28.4%	-12.2% (active)	6.12% (active)	3.1% (active)	20.7%	5.81% (active)
O=Cc1ccc([N+](=O)[O-])s1	107%	114%	84.1%	89.8%	112%	90.8%	100%	94.5%	88.2%	88.3%
Cc1nc2sc(C(=O)Nc3ccccc3)c(N)c2cc1C(=O)c1ccccc1	49.9%	35.2%	81.5%	59.5%	54.7%	51.7%	35.6%	-3.88% (active)	8.47% (active)	31.6%
O=C(CCc1nnc(Cn2cnc3nc[nH]c3c2=O)o1)c1nc2ncccc2[nH]1	103%	102%	95.1%	80.8%	96.9%	105%	92.2%	94.8%	90.5%	103%
